Our source for the max activity values is PubChem BioAssay AID1224921 (Broad Institute, 2016).

Molecules are shown by their SMILES. The whole screen tested about 1,400 compounds, of which about 350 (25%) were called active. Roughly 2% stayed inconclusive and do not appear here. Not all results are given here. Results with a measured potency or affinity are listed apart. Unmarked numbers belong to inactive results. The rule behind the calls is not given here.

This test in a line: inhibitors of Clostridioides difficile proliferation – 4-point retest, confirmation (AID 1224921).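 Note: plate controls were DMSO wells for no effect and levofloxacin 16 µg/mL wells for full effect.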 The settings on record: Clostridioides difficile clinical isolate growth, OD600, 24 h, hits give low values; at 30 µM unless noted.
For `O=C(C[C@H]1C[C@@H]2c3cc(NC(=O)C4CCC4)ccc3O[C@@H]2[C@@H](CO)O1)NCc1ccc(Cl)cc1`, the max activity is -16.5% [at 0.5 µM].
With `Cc1cc(C(=O)Nc2cccc3c2O[C@H](CN(C)Cc2ccc(Oc4ccccc4)cc2)[C@@H](C)CN([C@H](C)CO)C3=O)n(C)n1`, the max activity is 41%.
With `C[C@@H]1CN([C@@H](C)CO)C(=O)Cc2cc(NC(=O)c3ccncc3)ccc2O[C@H]1CN(C)Cc1ccc(-c2ccccc2)cc1`, the max activity was 25.3% [at 8 µM].
On to `C[C@@H]1CN([C@H](C)CO)C(=O)c2cccc(NC(=O)c3ccncc3)c2O[C@H]1CN(C)Cc1ccc(Cl)c(Cl)c1`, for which the max activity was 16.6%.
Regarding `C[C@H]1CN([C@@H](C)CO)C(=O)c2cccc(NS(C)(=O)=O)c2O[C@@H]1CN(C)Cc1ccccc1`, the max activity was -11.4% [at 0.5 µM].
Regarding `C[C@@H]1CN([C@@H](C)CO)C(=O)c2cccc(NC(=O)c3ccncc3)c2O[C@H]1CN(C)Cc1ccc(-c2ccccc2)cc1`, the max activity was 13.2% [at 8 µM].
Then `C[C@@H]1CN([C@H](C)CO)C(=O)c2cccc(NC(=O)c3ccncc3)c2O[C@H]1CN(C)Cc1ccc(-c2ccccc2)cc1`, with 36.1% [at 8 µM]; and `CO[C@H]1CN(C)C(=O)c2cc(NC(=O)Nc3cccc(F)c3)ccc2OC[C@@H](C)N(C)C[C@@H]1C`, with -17.5%.
On to `CO[C@@H]1CN(C)C(=O)c2cc(NS(=O)(=O)c3ccccc3C)ccc2OC[C@@H](C)N(C)C[C@H]1C`, for which the max activity was -6.93% [at 1.95 µM].
For `CCC(=O)N[C@H]1CC[C@H](CC(=O)NCCN2CCCCC2)O[C@@H]1CO`, the max activity was 25.2%.
Take `Cc1ccccc1-c1ccc2c(c1)O[C@H](CN(C)Cc1ccncc1)[C@H](C)CN([C@@H](C)CO)S2(=O)=O`: the max activity is 25.3%.
Take `O=C(C[C@@H]1CC[C@@H]2[C@H](COC[C@@H](O)CN2S(=O)(=O)c2ccccc2)O1)NCc1ccc(-c2ccccc2)cc1`: the max activity is 25.5%.
`O=C(C[C@H]1CC[C@H]2[C@@H](COC[C@H](O)CN2S(=O)(=O)c2ccccc2)O1)NCc1ccc(-c2ccccc2)cc1`: the max activity was 41.2%.
For the compound `CC(C)CC#Cc1ccc2c(c1)O[C@@H](CN(C)Cc1cccnc1)[C@H](C)CN([C@H](C)CO)S2(=O)=O`, the max activity was 41.5% [at 8 µM].
As to `CC(C)CC#Cc1ccc2c(c1)O[C@H](CN(C)Cc1ccccc1F)[C@H](C)CN([C@@H](C)CO)S2(=O)=O`, the max activity is 23.7% [at 8 µM].
Consider `CO[C@@H]1CN(C)C(=O)c2ccc(NC(=O)c3ccccn3)cc2OC[C@@H](C)N(C(=O)C2CCC2)C[C@H]1C`, for which the max activity was -10.9% [at 23.5 µM].
For `CC(C)C(=O)Nc1ccc2c(c1)C(=O)N(C)[C@H]1CC[C@@H](CC(=O)NCc3ccccc3F)O[C@H]1CO2`, the max activity is -11.1% [at 1.95 µM].
On to `C[C@@H]1CN([C@@H](C)CO)S(=O)(=O)c2ccc(C#CC3CCCC3)cc2O[C@H]1CN(C)Cc1cccnc1`, for which the max activity was 15.4%.
As to `O=C(N[C@@H]1C=C[C@@H](CC(=O)N2CCc3ccccc3C2)O[C@@H]1CO)C1CC1`, the max activity was 15.1%.
As for `CC(C)CC#Cc1ccc2c(c1)O[C@H](CN(C)Cc1ccc3c(c1)OCO3)[C@H](C)CN([C@@H](C)CO)S2(=O)=O`, the figure is 27.5%; as for `O=C(C[C@H]1C[C@@H]2c3cc(NC(=O)Nc4ccc(C(F)(F)F)cc4)ccc3O[C@@H]2[C@H](CO)O1)NCc1ccc(Cl)cc1`, 21.4%.
Then `CCCC(=O)Nc1ccc2c(c1)OC[C@H](C)N(CCc1ccccc1)C[C@H](C)[C@@H](OC)CN(C)C2=O`, with 22%; and `C[C@H]1CN([C@@H](C)CO)C(=O)c2cccc(NC(=O)c3ccc(-c4nccs4)cc3)c2O[C@@H]1CN(C)C(=O)Nc1ccc(C(F)(F)F)cc1`, with 20.3% [at 8 µM]; and `COc1ccccc1CNC(=O)C[C@H]1C[C@@H]2c3cc(NC(=O)NC4CCCC4)ccc3O[C@@H]2[C@H](CO)O1`, with -8.77% [at 2.1 µM].
As to `C[C@@H]1CN([C@H](C)CO)C(=O)c2c(c3ccccc3n2C)-c2ccccc2CO[C@@H]1CN(C)Cc1ccncc1`, the max activity was 24.2% [at 35 µM].
`CCC(CO)Oc1cc(NCc2ccccc2)c2ncn(C(C)C)c2c1` (stereo not drawn): the max activity is -5.47% [at 8 µM].
Then `CCS(=O)(=O)Nc1ccc2c(c1)C(=O)N(C)C[C@H](OC)[C@H](C)CN(CC1CCCC1)[C@@H](C)CO2`, with 11.3%; and `CC(C)=CCN(C(=O)C#Cc1ccccc1)[C@H](CO)c1ccccc1`, with 14.2% [at 1.95 µM].
For `C[C@H](CO)N1C[C@H](C)[C@H](CN(C)Cc2ccc(C(F)(F)F)cc2)OCCCC[C@H](C)Oc2ccc(NS(C)(=O)=O)cc2C1=O`, the max activity is 5.77% [at 1.95 µM].
Regarding `CCCC#Cc1ccc2c(c1)O[C@@H](CN(C)Cc1ccncc1)[C@H](C)CN([C@@H](C)CO)S2(=O)=O`, the max activity is -9.09% [at 1.95 µM].
As for `CO[C@@H]1CN(C)C(=O)c2ccc(NC(=O)c3nc4ccccc4s3)cc2OC[C@H](C)N(Cc2cccnc2)C[C@H]1C`, the figure is 25.4%; as for `CCCC(O)C#Cc1cnc2c(c1)C(=O)N([C@H](C)CO)C[C@H](C)[C@H](CN(C)Cc1ccncc1)O2` (stereo partly drawn), 12%.
For the compound `C[C@H](CO)N1C[C@H](C)[C@H](CN(C)C(=O)c2cccc(F)c2)Oc2ncc(C3=CCCCC3)cc2C1=O`, the max activity is -6.68% [at 8 µM].
As to `C[C@@H]1CN([C@H](C)CO)C(=O)c2c(c3ccccc3n2C)-c2ccccc2CO[C@@H]1CN(C)S(=O)(=O)CC(F)(F)F`, the max activity was 28.3%.
On to `Cc1ccccc1S(=O)(=O)NCC[C@@H]1CC[C@@H](NC(=O)Nc2cccc(Cl)c2)[C@@H](CO)O1`, for which the max activity is 23.9%.
`C[C@H]1CN([C@@H](C)CO)C(=O)Cc2cc(NS(C)(=O)=O)ccc2O[C@@H]1CN(C)Cc1ccccc1`: the max activity is 11.3%.
On to `COCC(=O)Nc1ccc2c(c1)OC[C@@H](C)N(Cc1cncnc1)C[C@H](C)[C@@H](OC)CN(C)C2=O`, for which the max activity is -8.05% [at 1.95 µM].
With `C[C@H](CO)N1C[C@H](C)[C@H](CN(C)S(=O)(=O)c2ccsc2)OCc2ccccc2-c2ccccc2C1=O`, the max activity is -12.1% [at 0.5 µM].
Consider `C[C@H](O)C#Cc1ccc2c(c1)O[C@H](CN(C)CC1CCCCC1)[C@H](C)CN([C@H](C)CO)S2(=O)=O`, for which the max activity is 20.7%.
For the compound `C[C@H]1CN([C@@H](C)CO)C(=O)c2cc(NC(=O)Cc3ccccc3)ccc2O[C@@H]1CN(C)C(=O)Nc1ccccc1`, the max activity was -13.4% [at 0.5 µM].
Regarding `C[C@H](NC(=O)C[C@H]1C=C[C@@H](NC(=O)CN2CCOCC2)[C@H](CO)O1)c1ccccc1`, the max activity is -8.28% [at 8 µM].
For `C/C=C/c1cnc2c(c1)C(=O)N([C@H](C)CO)C[C@@H](C)[C@@H](CN(C)Cc1ccc(F)cc1)O2`, the max activity is -15% [at 0.5 µM].
For `COc1ccccc1S(=O)(=O)N[C@H]1C=C[C@@H](CC(=O)N2CCCCC2)O[C@@H]1CO`, the max activity was -9.97% [at 8 µM].
`CO[C@@H]1CN(C)C(=O)c2ccc(NC(=O)c3ccccc3F)cc2OC[C@H](C)N(CC2CC2)C[C@@H]1C`: the max activity is -12.3% [at 8 µM].
Consider `CCCC#Cc1ccc2c(c1)O[C@H](CN(C)Cc1cccnc1)[C@@H](C)CN([C@@H](C)CO)S2(=O)=O`, for which the max activity was 13.7% [at 8 µM].
Then `CCCNC(=O)N1C[C@H](C)[C@H](OC)CN(C)C(=O)c2cc(NC(C)=O)ccc2OC[C@H]1C`, with 4.83% [at 8 µM]; and `CC(=O)N(C)C[C@@H]1Oc2ncc(C#Cc3ccc(F)cc3)cc2C(=O)N([C@@H](C)CO)C[C@@H]1C`, with 32.1%.
Turning to `C/C=C/c1ccc2c(c1)O[C@H](CN(C)C(=O)Cc1ccncc1)[C@@H](C)CN([C@H](C)CO)S2(=O)=O`, the max activity was -10.9% [at 8 µM].
With `CCCN1C[C@@H](C)[C@@H](OC)CN(C)C(=O)c2cc(NC(=O)c3cccc(OC)c3)ccc2OC[C@@H]1C`, the max activity was -16.1% [at 1.95 µM].
Turning to `COc1ccccc1C#Cc1ccc2c(c1)O[C@H](CN(C)Cc1cccnc1)[C@H](C)CN([C@@H](C)CO)S2(=O)=O`, the max activity is 25.3%.
Then `Cc1ccccc1-c1ccc2c(c1)O[C@@H](CN(C)Cc1ccncc1)[C@@H](C)CN([C@H](C)CO)S2(=O)=O`, with 49.5%; and `CO[C@H]1CN(C)C(=O)c2ccc(NC(=O)C3CC3)cc2OC[C@H](C)N(Cc2cncnc2)C[C@H]1C`, with -10.1% [at 1.95 µM].
Regarding `CO[C@H]1CN(C)C(=O)c2ccc(NC(=O)Nc3ccccc3)cc2OC[C@@H](C)NC[C@H]1C`, the max activity was -11.9%.
Regarding `CO[C@H]1CN(C)C(=O)c2ccc(NC(=O)Nc3ccccc3)cc2OC[C@H](C)NC[C@H]1C`, the max activity was -20.9% [at 8 µM].
As for `CO[C@@H]1CN(C)C(=O)c2ccc(NC(=O)c3nc4ccccc4s3)cc2OC[C@H](C)N(Cc2ccncc2)C[C@@H]1C`, the figure is 26.2%; as for `CO[C@@H]1CN(C)C(=O)c2ccc(NC(=O)Nc3ccccc3)cc2OC[C@H](C)NC[C@H]1C`, -11.5% [at 0.5 µM]; as for `CO[C@@H]1CN(C)C(=O)c2ccc(NC(=O)Nc3ccccc3)cc2OC[C@H](C)NC[C@@H]1C`, -13.5% [at 8 µM].
Regarding `CO[C@@H]1CN(C)C(=O)c2ccc(NC(=O)c3nc4ccccc4s3)cc2OC[C@@H](C)N(Cc2ccncc2)C[C@@H]1C`, the max activity is 23.4%.
